Experimental data as given in the supplement of paper PMC8975748.
Structures can show the parent of a compound that is named as a salt. ± gives the standard deviation of the averaged measurements.

The compounds below were run on Saccharomyces cerevisiae BY4741 SeMeCo community (assay: mean cell size (pixel area) (pixels); higher = larger cells). Conditions: 10 µM; 24 h; SM minimal medium.
Outline: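 Yeast cells were fixed with paraformaldehyde, imaged by automated confocal microscopy and analysed in Harmony to obtain mean cell pixel area per well. They came from a four-plasmid fluorescent Saccharomyces cerevisiae BY4741 community, each plasmid complementing one auxotrophy and carrying a fluorescent marker. Before imaging, 70 µl of culture at OD600 = 0.3 was incubated for 24 h in SM medium in 384-well plates predosed acoustically with drug (final 10 µM). Values are means of 3 replicates. Same SeMeCo high-content imaging drug screen: Selleck FDA-approved drugs at 10 µM, 24 h in SM medium, 384-well plates, 3 replicates.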

| Compound | mean cell size |
| --- | --- |
| CC(=O)O[C@]1(C(C)=O)CC[C@H]2[C@@H]3C[C@H](C)C4=CC(=O)CC[C@]4(C)[C@H]3CC[C@@]21C [Medroxyprogesterone acetate] | 12.6 ± 0.18 |
| CN1[C@@H]2CC[C@H]1C[C@@H](OC(=O)c1c[nH]c3ccccc13)C2 [Tropisetron] | 12.15 ± 0.079 |
| O=C(O)Cc1ccccc1Nc1c(Cl)cccc1Cl [Diclofenac acid] | 12.5 ± 0.047 |
| C[C@H]1O[C@@H](O[C@H]2[C@@H](O)C[C@H](O[C@H]3[C@@H](O)C[C@H](O[C@H]4CC[C@@]5(C)[C@H](CC[C@@H]6[C@@H]5C[C@@H](O)[C@]5(C)[C@@H](C7=CC(=O)OC7)CC[C@]65O)C4)O[C@@H]3C)O[C@@H]2C)C[C@H](O)[C@@H]1O [Digoxin] | 12.4 ± 0.22 |
| Clc1ccc(CCC(Cn2ccnc2)Sc2c(Cl)cccc2Cl)cc1 (stereo not given) [Butoconazole nitrate] | 12.5 ± 0.15 |
| Nc1ccc(S(=O)(=O)Nc2ncccn2)cc1 [Sodium sulfadiazine] | 12.42 ± 0.059 |
| CC(=O)OCC(COC(C)=O)OC(C)=O [Triacetin] | 12.4 ± 0.15 |
| CC/C(=C(\c1ccccc1)c1ccc(OCCN(C)C)cc1)c1ccccc1 [Tamoxifen Citrate] | 11.7 ± 0.14 |
| Cc1ccc2c(Cl)cc(Cl)c(O)c2n1 [Chlorquinaldol] | 14.5 ± 0.18 |
| CCOC(=O)c1c(CSc2ccccc2)n(C)c2cc(Br)c(O)c(CN(C)C)c12 [Arbidol HCl] | 12.6 ± 0.16 |
| CCCN1CCCC[C@H]1C(=O)Nc1c(C)cccc1C [Ropivacaine HCl] | 12.6 ± 0.13 |
| CC(C)c1nc(N(C)S(C)(=O)=O)nc(-c2ccc(F)cc2)c1/C=C/[C@@H](O)C[C@@H](O)CC(=O)O [Rosuvastatin Calcium] | 11.6 ± 0.2 |
| CCN(CC)CCOc1ccc(C(=C(Cl)c2ccccc2)c2ccccc2)cc1 [Clomifene citrate] | 12.1 ± 0.14 |
| Nc1ccc(S(N)(=O)=O)cc1 [Sulfanilamide] | 12.4 ± 0.23 |
| O=C1CN(/N=C/c2ccc(-c3ccc([N+](=O)[O-])cc3)o2)C(=O)N1 [Dantrolene sodium] | 12.4 ± 0.18 |
| O=C1Cc2cc(CCN3CCN(c4nsc5ccccc45)CC3)c(Cl)cc2N1 [Ziprasidone HCl] | 12.2 ± 0.18 |
| CCCc1nc(C)c2c(=O)nc(-c3cc(S(=O)(=O)N4CCN(CC)CC4)ccc3OCC)[nH]n12 [Vardenafil HCl Trihydrate] | 12.53 ± 0.092 |
| COc1ccc2cc([C@H](C)C(=O)O)ccc2c1 [Naproxen] | 13 ± 0.17 |
| Clc1ccc2c(N3CCN(CCCN4CCN(c5ccnc6cc(Cl)ccc56)CC4)CC3)ccnc2c1 [Piperaquine phosphate] | 12.2 ± 0.16 |
| O=C1[C@H]2CCCC[C@H]2C(=O)N1CCCCN1CCN(c2nsc3ccccc23)CC1 [Perospirone hydrochloride] | 12.5 ± 0.18 |

| Compound | mean cell size |
| --- | --- |
| COc1ccc2cc(C(=O)O)ccc2c1 [6-Methoxy-2-naphthoic acid] | 13.4 ± 0.15 |
| CC(C)Cc1ccc(C(C)C(=O)O)cc1 (stereo not given) [Ibuprofen] | 13.04 ± 0.12 |
| CN1CCN(CCCN2c3ccccc3Sc3ccc(Cl)cc32)CC1 [Prochlorperazine dimaleate salt] | 12.4 ± 0.15 |
| COC(=O)C1=C(C)NC(C)=C(C(=O)OCC(C)C)C1c1ccccc1[N+](=O)[O-] (stereo not given) [Nisoldipine] | 12.2 ± 0.14 |
| Cc1cccc(C)c1NC(=O)C1CCCCN1C (stereo not given) [Mepivacaine HCl] | 12.5 ± 0.31 |
| CC(=O)NC[C@H]1CN(c2ccc(N3CCOCC3)c(F)c2)C(=O)O1 [Linezolid] | 12.51 ± 0.11 |
| C#CCN[C@@H]1CCc2ccccc21 [Rasagiline] | 12.26 ± 0.11 |
| CC(C(=O)O)c1ccc2c(c1)Cc1cccnc1O2 (stereo not given) [Pranoprofen] | 12.56 ± 0.067 |
| COc1cc2c(cc1OC)-c1cc3ccc(OC)c(OC)c3c[n+]1CC2 [Palmatine] | 12.41 ± 0.069 |
| NC(=O)N/N=C/c1ccc([N+](=O)[O-])o1 [Nitrofural] | 12.84 ± 0.1 |
| CN(C)[C@@H]1C(O)=C(C(N)=O)C(=O)[C@@]2(O)C(O)=C3C(=O)c4c(O)cccc4[C@@](C)(O)[C@H]3[C@H](O)[C@@H]12 [Oxytetracycline Dihydrate] | 12.6 ± 0.18 |
| COc1ncnc(NS(=O)(=O)c2ccc(N)cc2)c1OC [Sulfadoxine] | 12.47 ± 0.085 |
| CCCCOc1cc(C(=O)OCCN(CC)CC)ccc1N [Oxybuprocaine HCl] | 12.6 ± 0.3 |
| C#C[C@]1(O)CC[C@H]2[C@@H]3CCC4=CCCC[C@@H]4[C@H]3CC[C@@]21C [Lynestrenol] | 12.5 ± 0.23 |
| CN[C@H]1CC[C@@H](c2ccc(Cl)c(Cl)c2)c2ccccc21 [Sertraline HCl] | 12.4 ± 0.056 |
| CN[C@@H]1[C@H](O[C@H]2[C@H](O[C@H]3[C@H](O)[C@@H](O)[C@H](N=C(N)N)[C@@H](O)[C@@H]3N=C(N)N)O[C@@H](C)[C@]2(O)C=O)O[C@@H](CO)[C@H](O)[C@H]1O [Streptomycin sulfate] | 11.99 ± 0.031 |
| C#C[C@]1(O)CC[C@H]2[C@@H]3CCc4cc(OC5CCCC5)ccc4[C@H]3CC[C@@]21C [Quinestrol] | 12.4 ± 0.25 |
| CCC[C@@H]1C[C@@H](C(=O)N[C@@H]([C@H]2O[C@H](SC)[C@H](O)[C@@H](O)[C@H]2O)[C@H](C)Cl)N(C)C1 [Clindamycin HCl] | 12.61 ± 0.074 |
| COC(=O)C1=C(C)NC(C)=C(C(=O)OCCN2CCN(C(c3ccccc3)c3ccccc3)CC2)C1c1cccc([N+](=O)[O-])c1 (stereo not given) [Manidipine 2HCl] | 12 ± 0.3 |
| CC(=O)N[C@H]1[C@H]([C@H](O)[C@H](O)CO)OC(C(=O)O)=C[C@@H]1NC(=N)N [Zanamivir] | 11.9 ± 0.17 |
